Hits are enriched below; roughly 0.51% of the tested compounds scored in any of these assays.
Vif-APOBEC3F blk: blocks the Vif interaction with APOBEC3F. Potency, µM (highest dose often 46.1 µM), without a hit: top-dose activity, negative = active. AID 602313. HeLa A3F-eYFP + Vif (tagged APOBEC3F with the HIV-1 protein that degrades it), YFP fluorescence increase. 0.2% of 390,000 active; note: % of control where 0% means no effect; nearly all actives have a fitted effect of over 65% in size
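HeLa cells stably expressing A3F-eYFP plus Vif, plated and incubated overnight at 37 deg C, then exposed to compounds overnight at 37 deg C. Blocked degradation read as raised yellow fluorescence (Ex 488/Em 500-530).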
Epigenetic reg: regulators of epigenetic silencing causing reporter derepression in mouse cells; murine LDR cells, GFP reporter derepression, 30 h; Potency, µM (titrated, usually from 53.9 µM), for inactives: at the highest dose GFP activation, actives largely listed as activators; 0.2% of 280,000 active; AID 1865; note: % of control where 0% means no effect; nearly all actives have a fitted effect of over 60% in size
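Murine LDR cells bearing a silenced CMV-driven GFP reporter were exposed to compound for 30 h at 37 C. After PBS washes, GFP-positive cells (20-120 um objects) counted by laser-scanning microplate cytometry.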
Vif-APOBEC3G blk: inhibitors of Vif-APOBEC3G interaction; Q9HC16; HeLa A3G-eYFP + Vif (tagged APOBEC3G with the HIV-1 protein that degrades it), YFP fluorescence, overnight; Potency, µM (highest dose often 46.1 µM), inactives show at the highest dose activity, negative = active, most hits filed as inhibitors; 0.076% of 410,000 active; AID 602310; note: % is set by controls: 0 for no effect and ±100 for the full control effect; nearly all actives have a fitted effect of over 60% in size
Target sequence (Q9HC16 whole entry, looked up): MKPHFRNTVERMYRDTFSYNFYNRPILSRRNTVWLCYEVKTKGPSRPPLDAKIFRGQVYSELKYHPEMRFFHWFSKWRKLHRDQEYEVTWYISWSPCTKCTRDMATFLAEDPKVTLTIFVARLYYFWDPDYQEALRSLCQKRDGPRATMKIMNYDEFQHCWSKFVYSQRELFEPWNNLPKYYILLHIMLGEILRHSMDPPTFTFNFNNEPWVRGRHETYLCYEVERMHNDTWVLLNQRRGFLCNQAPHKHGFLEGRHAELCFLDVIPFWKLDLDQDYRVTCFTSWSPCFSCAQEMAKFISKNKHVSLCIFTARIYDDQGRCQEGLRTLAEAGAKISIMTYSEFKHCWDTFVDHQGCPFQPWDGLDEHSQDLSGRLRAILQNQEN
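Read-out is eYFP fluorescence (Ex 488/Em 500-530) from Vif-expressing HeLa A3G-eYFP cells; more signal means A3G escaped Vif-mediated degradation. Cells plated overnight, compound pinned in, incubated overnight at 37 deg C.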
PINK1 modulator: changes PINK1 expression | Potency, µM (titrated, usually from 76.6 µM), for the others: top-dose activation (PINK1 increase), hits mostly activators | PINK1 immunofluorescence, high-content cytometry, 24 h | 0.2% of 410,000 active; active = well fitted activation curve with a large enough effect; inconclusive = small, poorly fitted or top-dose-only effect; cell line not stated here; note: % of control where 0% means no effect; nearly all actives have a fitted effect of over 65% in size
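A stable cell line was treated with compounds at 5 concentrations for 24 hours, with CCCP as control. PINK1 levels and mitochondrial localization were measured by immunofluorescence with mitochondrial, cell and nuclear markers after fixation, read by laser-scanning cytometry.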
* hit, by the source's call; ? = inconclusive; . = no result shown; ! = not confirmed by another sample; [ ] = another dose, or the depositor's remark. Unless noted, calls come from the whole dose curve; as a rule, active = well fitted curve in the direction sought with a large enough effect; inconclusive = small, poorly fitted or top-dose-only effect, or another doubt; inactive = no such curve, though single readings can be large; an effect the other way counts as inactive or inconclusive. Potency is the fitted concentration of half-maximal effect.

SMILES	Vif-APOBEC3F blk	Epigenetic reg	Vif-APOBEC3G blk	PINK1 modulator
CC1CCN(C(=O)C(C)Sc2nc(-c3ccccc3)cc(C(F)(F)F)n2)CC1 (stereo not drawn)	-4%	4%	20µM*!	1%
COc1cc(/C=C2\C(=N)N3N=CSC3=NC2=O)cc(Br)c1OC(=O)c1ccco1	22µM*	1%	?	0%
Cc1[nH]c2ccccc2c1/C=C/c1c(C)[nH]c2ccccc12	.	.	-2%	4%
CSCCC(NC(=O)c1ccccc1)C(=O)N(C)CC(=O)Nc1ccc(N2CCOCC2)cc1 (stereo not drawn)	6%	.	0%	0%
CCc1ccc2nc(SCC(=O)Nc3ccccc3N3CCOCC3)c(C#N)cc2c1	10µM*	?	?	4%
COc1cc(OC)cc(C(=O)N[C@H](C(=O)OCC(=O)Nc2ccc(F)c(F)c2)C(C)C)c1	8%	0%	0%	-1%
CCOC(=O)/C(=C/C=C1\Sc2cc(OCC)c(OCC)cc2N1CC)C(C)=O	6%	22µM*	9%	?
O=C(O)CCCNc1cc(N2CCN(C(=O)c3ccco3)CC2)c2noc3c2c1C(=O)c1ccccc1-3	?	.	22µM*	?
CC(=O)Nc1sc(/C(C#N)=C\c2cccc(Cl)c2)nc1-c1ccc(C)cc1	10µM*	7.9µM*	4µM*	2%
Cc1ccc(-c2nnn(CC(=O)N(c3ccc(F)cc3)C(C(=O)NC(C)(C)C)c3ccco3)n2)o1 (stereo not drawn)	-1%	0%	-10%	7%
COC1=C(OC)C(=O)C(Sc2ccc3ccccc3c2)=CC1=O	25µM*	.	?	-4%
Cc1cc(N2CCCC2)ccc1NC(=O)COc1ccccc1	?	.	-3%	5%
Cc1ccc(NC(=O)c2ccc(NCCc3ccccc3)c([N+](=O)[O-])c2)cc1F	1%	13µM*	-4%	?
Nc1c(C(=O)c2ccc(Cl)cc2)sc2nc3c(cc12)CCC3	25µM*	?	-8%	?
O=c1c2ccccc2sc2ccc(NCCCN3CCOCC3)cc12	22µM*	.	?	2%
CCC(=O)Oc1ccc2c(c1)CCC1C2CC[C@]2(C)C(OC(=O)CC)CCC12 (stereo partly drawn)	.	-4%	.	.
Nc1nonc1-c1nc2ccccc2n1CC(=O)Nc1cccc(C(F)(F)F)c1	25µM*	?	?	2%
Cc1ccc(CNc2nc3ccc(C)cc3n3nnnc23)cc1	2%	6%	1%	2%
COc1cccc(C2=CC(c3ccc(N(C)C)cc3)n3nnnc3N2)c1 (stereo not drawn)	32µM*	0%	?	8%
CCCCCCn1c(SCCC)nc2c1c(=O)[nH]c(=O)n2C	-1%	-9%	1%	3%
O=C(N/N=C/C=C/c1ccco1)c1ccncc1	11µM*	3%	3%	1%
O=c1[nH]c2ccccc2nc1/C=C(\O)c1cccs1	10µM*	22µM*	?	?
CN(C)CCN(C(=O)/C=C/c1cccs1)c1nc2c(F)cc(F)cc2s1	11µM*	1%	-18%	-2%
COC(=O)CSc1nc(C)cc(C(F)(F)F)c1C#N	-5%	-2%	-1%	0%
C(=N\Nc1nc(-c2cccnc2)nc2ccccc12)/c1ccccc1	-4%	0%	-11%	-1%
SMILES	Vif-APOBEC3F blk	Epigenetic reg	Vif-APOBEC3G blk	PINK1 modulator
COC(=O)CSCc1nc2ccccc2[nH]c1=O	?	25µM*	-11%	1%
Cc1ccccc1C([O-])=Nc1ccc[n+](-c2nc3ccccc3nc2NS(=O)(=O)c2ccccc2)c1	13µM*	-1%	-7%	2%
N=c1oc2cc(O)ccc2cc1C(=O)Nc1ccc(F)cc1	7%	.	-4%	14µM*
CCCCCCc1cc2cc(C(=O)Nc3ccc(OC)cc3)c(=O)oc2cc1O	3%	-1%	-2%	40µM*
Cc1ccc(S(=O)(=O)N2CCC(=O)N([C@H](COCc3cccc(C)c3)Cc3ccccc3)CC2)cc1	.	5%[40.7 µM]	.	.
COc1cccc(-n2c(=O)c3cc(OC)c(OC)cc3n(CC(=O)Nc3ccccc3)c2=O)c1	1%	9%	6%	-1%
COc1ccc(CNC(=O)CSc2ncc3c(n2)-c2cc(Cl)ccc2N(Cc2ccccc2)S3(=O)=O)cc1OC	0%	22µM*	-2%	0%
C=CCNC(=O)/C(C#N)=C/c1ccc(C)o1	-1%	0%	2%	-1%
COc1ccc(CNC(=O)c2cc(-c3ccc(OC)cc3)on2)cc1	2%	-1%	5%	2%
C/C(=N\NC(=O)c1cccc(Cl)c1)C1C(=O)c2ccccc2C1=O	10%	-4%	3%	40µM*
CC/C(=N/Nc1ccccc1)c1cnnc(-c2ccccc2)n1	0%	-1%	-6%	?
COc1ccc(-c2nc3cnc(Oc4ccccc4)nc3n(CCC#N)c2=O)cc1	.	.	.	5%
COc1cccc(C(=O)NNC(=O)c2cccnc2)c1	-6%	.	-1%	4%
CN(C)c1ccc2c(c1)OC(N)=C(C#N)C2c1cccc(F)c1 (stereo not drawn)	22µM*	4%	?	?
CC(=O)Nc1ccc(S(=O)(=O)Nc2nc3ccccc3nc2N2CCc3ccccc3C2)cc1	-14%	0%	-8%	2%
CC(C)C[C@@H](C=O)NC(=O)[C@H](CC(C)C)NC(=O)[C@H](CC(C)C)NC(=O)OCc1ccccc1	.	1.3µM*	.	.
Cc1nc(C(C)NC(=O)CCc2nnc(CCCc3ccccc3)o2)c(C)s1 (stereo not drawn)	0%	4%	0%	0%
CCN(CC)CCN1c2ccccc2Sc2ccc3ccccc3c21	-13%	7%	-8%	24%
COc1ccc(/C=N/NC(=S)Nc2ccccc2)cc1	-9%	2%	0%	2%
COc1ccc2c(c1)CCc1c-2n[nH]c1C(=O)O	6%	0%	-1%	2%
COc1ccc(C2=NOC(C(=O)NCc3ccc(F)cc3)C2)cc1OC (stereo not drawn)	-22%	-6%	?	2.8µM*
Cc1cccc(NC(=S)NNc2ncc(C(F)(F)F)cc2Cl)c1	-9%	-3%	-11%	20µM*
Cc1ncc(C(O)c2ccc(N(C)C)cc2)n1Cc1ccccc1 (stereo not drawn)	-6%	.	0%	0%
COc1cccc(NC(=O)Nc2ccc3c(c2)N(C)C(=O)CS3)c1	.	-1%	0%	2%
Cc1ccc2nc(SCC(=O)Nc3ccc4sc(C)nc4c3)c(C#N)cc2c1	11µM*	5.6µM*	-4%	?
SMILES	Vif-APOBEC3F blk	Epigenetic reg	Vif-APOBEC3G blk	PINK1 modulator
COc1ccc(NC(=O)/C(C#N)=C/c2ccc(C)o2)cc1	?	-1%	-25%	4%
Cc1c(Cl)cccc1-c1ccc(/C=C(\C#N)c2nc3ccccc3[nH]2)o1	13µM*	?	?	4%
Cc1ccc(NS(=O)(=O)c2cccc(C(=O)Nc3cc(C)on3)c2)cc1	8%	-8%	2%	2%
COC(=O)CSc1nc2cc(C)ccc2cc1C#N	.	16µM*	-14%	11%
C(=C\c1cccs1)/c1ccccn1	.	.	2%	.
CCCCCCSc1cccc(-c2nc3ccc(C)cn3c2NCc2ccccc2)c1	?	.	-1%	25µM*

Screening results as filed in PubChem BioAssay.
